Shown are actives, neighbours in structure and some others; about 2.9% of the full set was active somewhere.
D3 antag: antagonists of human D3 dopamine receptor; D3R cells, DiscoveRx beta-arrestin luminescence, antagonist mode; hits give low values; max response, negative = inhibition, %; 360,000 compounds, 2.5% hits; AID 652054; in the data active = max response below about -50%; inconclusive = no clear call, values can overlap the other calls; note: % is set by controls: 0 for no effect and ±100 for the full control effect
Target sequence (P35462 whole entry, looked up): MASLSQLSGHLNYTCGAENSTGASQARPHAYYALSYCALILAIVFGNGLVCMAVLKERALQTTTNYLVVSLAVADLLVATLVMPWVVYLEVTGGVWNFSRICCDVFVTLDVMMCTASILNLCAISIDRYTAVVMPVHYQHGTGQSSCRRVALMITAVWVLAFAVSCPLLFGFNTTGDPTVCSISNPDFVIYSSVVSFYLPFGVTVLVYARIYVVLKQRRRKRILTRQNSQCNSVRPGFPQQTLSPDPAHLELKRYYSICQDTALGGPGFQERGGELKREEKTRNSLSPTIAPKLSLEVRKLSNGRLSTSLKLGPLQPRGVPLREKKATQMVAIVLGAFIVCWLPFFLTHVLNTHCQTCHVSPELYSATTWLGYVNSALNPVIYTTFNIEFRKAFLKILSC
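Cells expressing the human receptor were seeded at 1500 cells/well, incubated overnight at 37 degrees C in 5% CO2, then exposed to library compounds with dopamine controls for 90 minutes at 37 degrees C before luminescent detection.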
DRD3 agonist: activates the human D3 dopamine receptor. D3R DiscoveRx beta-arrestin cells, luminescence, 90 min. AID 652048. P35462. max activation, %. 410,000 compounds, 0.58% hits; in the data active = max activation above about 30%; note: 0% is about no effect
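Cells at 1500/well, incubated overnight, then treated with pinned compounds (dopamine as control) for 90 min at 37 degrees C. DiscoveRx reagent added for 30 - 60 minutes at room temperature; luminescence read.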
Integrin act MD: activates integrin-mediated alleviation for muscular dystrophy. Potency, µM (top dose mostly 38.3 µM), without a hit: at the top dose activation, most hits filed as activators. 350,000 compounds, 0.064% hits. alpha7betagal myoblasts, beta-gal FDG fluorescence, 48 h. AID 624291; active = well fitted activation curve with a large enough effect; inconclusive = small, poorly fitted or top-dose-only effect; inactive = no such curve, though single readings can be large or run the other way;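 note: potency is the fitted concentration of half-maximal effect; 100% = response of the positive control SU9516; nearly all actives have a fitted effect of over 60% in size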
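Alpha7betagal+/- myoblasts (passage 13) were plated 16-24 hr, then exposed to compounds (1:260 dilution of DMSO stock) for 48 hours at 37C. After MPER lysis, β-galactosidase reporter activity was read as FDG fluorescence (ex 480/em 540) after 30 minutes.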
The depositor's hits bear a star; ? = inconclusive; / = no result given; [ ] = another dose, or the depositor's remark.

SMILES	D3 antag	DRD3 agonist	Integrin act MD
Cc1[nH]nc(-c2cccnc2)c1N=NN(C)C	-89.5*	-14.2	0.0%
Cc1cccc(N2C(=O)C(CC(=O)Nc3cccc(F)c3)N(CCc3ccncc3)C2=O)c1 (stereo unspecified)	4.8	1.6	-27.3%
O=C(O)c1ccc(Sc2nnc(-c3cccc(Br)c3)o2)c([N+](=O)[O-])c1	-66.0*	-1.5	-24.2%
CCc1nc2ccc(C(=O)NCCOc3ccc(OC)cc3)cn2c1N(CCC(C)C)CCN(C)C	-89.3*	-28.2	/
O=C1N[C@H](Cc2ccccc2)CO1	?	-15.0	0.0%
Cc1oc(=O)c(NC(=O)c2ccccc2)cc1C(N)=O	15.3	0.2	18.9%
OC(CN1CCN(c2cccc(Cl)c2)CC1)C(c1ccccc1)c1ccccc1 (stereo unspecified)	-72.5*	-10.3	/
Cc1cc(Br)cc(C=Nc2ccc(N3CCOCC3)cc2)c1O	?	-14.4	-9.0%
c1ccc(-c2nnc(CN3CCN(C(c4ccccc4)c4ccccc4)CC3)o2)cc1	-56.0*	-10.5	23.2%
O=C(c1cccnc1)N1c2ccccc2Sc2ccccc21	3.8	1.2	17.5%
COC(=O)C1=C(C)N(Cc2ccccc2)C(=NCC(C)C)N[C@H]1c1ccccc1	-2.6	7.9	-32.9%
COc1ccc(Nc2nc(NCCCN3CCOCC3)nc(N)c2[N+](=O)[O-])cc1	-7.2	0.5	-21.3%
CCCCCOC(=O)c1ccc(NC(=O)c2cccc(NC(=O)c3ccccc3C(=O)O)c2)cc1	18.7	1.6	-7.4%
CCN1CCN(CCCNC(=O)c2cc3cc4ccc(OC)cc4nc3o2)CC1	-28.1	3.0	-44.9%
CCCc1nc2ccc(C)cn2c1Cc1cccc(F)c1	5.1	-3.9	/
COCCOC(=O)c1c(C)nc(SCC(=O)Nc2ccc(C)cc2)c(C#N)c1-c1ccco1	0.2	-0.6	-32.2%
COc1ccc(N(C(=O)c2ccco2)C(C(=O)NC2CCCCC2)c2cccs2)cc1OC (stereo unspecified)	-18.7	6.6	-20.5%
O=C(Nc1nc2nc(-c3ccccc3)cc(-c3ccccc3)n2n1)c1ccco1	-29.7	-3.8	?
CCC(=O)N1CCc2cc(CNC(=O)c3ccc(OC)cc3)ccc21	/	-8.5	/
Cn1c(CSc2nc3ccccc3s2)n[nH]c1=S	-64.7*	1.3	14.3%
c1ccc(CNCC2COc3ccccc3O2)cc1 (stereo unspecified)	0.0	19.1	25.6%
CC(C)NC(=O)c1ccc2c3n(nc2c1)-c1ccc(Cl)cc1CO3	5.4	30.9*	-11.1%
O=C(c1cccs1)N1CCc2c([nH]c3ccccc23)C1c1ccccn1 (stereo unspecified)	?	-12.3	?
C=CCNCCOc1cccc(Br)c1	-76.1*	-22.3	2.4%
Cc1cc(C)nc(N/N=C/c2cccc(Cl)c2)n1	-8.7	-0.9	0.7%
SMILES	D3 antag	DRD3 agonist	Integrin act MD
O=C(CC1Sc2ccccc2NC1=O)NCc1cccc(Cl)c1 (stereo unspecified)	13.5	3.5	-3.1%
CCCCCc1cc(=O)oc2c(C(CCN3CCCC(C)C3)c3ccc(N(C)C)cc3)c(OC)cc(OC)c12 (stereo unspecified)	-19.6	-63.7	-41.3%
Cc1c(C(=O)NC2CCN(Cc3ccccc3)C2)oc2c(Cl)cccc12 (stereo unspecified)	-100.2*	-19.6	-45.9%
COc1cc([N+](=O)[O-])c(C)cc1NC(=O)c1ccc(OC)c(OC)c1	-6.3	-1.5	16.1%
COc1ccc(-c2cc(C)no2)cc1S(=O)(=O)Nc1ccccc1	?	-7.0	18.7%
Cc1cc2cccc(C)c2nc1SCC(=O)N(C)c1nc(-c2ccccc2)cs1	-25.6	-8.4	5.6%
CCN(CC(=O)Nc1c(F)cccc1F)C(=O)CCNS(=O)(=O)c1ccc(C)c(C)c1	-9.1	2.3	27.2%
CCCS(=O)(=O)c1c(S(=O)(=O)CCC)c2cc(-c3ccncc3)ccn2c1C(=O)OC	14.3	3.7	-0.8%
CN(C)C(CNC(=O)c1cc(S(=O)(=O)N(C)c2ccc(F)cc2)ccc1Cl)c1cccs1 (stereo unspecified)	8.4	1.9	-9.7%
O=C(NCCCc1ccccc1)c1ccc(F)cc1	8.3	2.9	24.4%
Nc1nc(NCc2ccccc2)nc(NCc2ccccc2)c1[N+](=O)[O-]	7.1	32.1*	-0.8%
Cc1ccccc1NC(=O)c1ccc(CN2CCc3ccccc3C2)cc1	-76.5*	-17.1	-34.3%
CCCCc1c(C)nc2ccc(Br)cc2c1SC(N)N	-3.6	-0.6	-2.6%
CCC(C)NCCOCCOc1ccc(Cl)c2ccccc12 (stereo unspecified)	-55.6*	-14.1	-59.7%
CC1(C)C(=O)Nc2ccccc2N1C(=O)COC(=O)CSc1ccc(F)cc1	15.8	-10.6	18.9%
CCCCOC(=O)c1c(C)oc2ccc(NS(=O)(=O)c3ccc(F)cc3C)cc12	/	1.1	/

Source: PubChem BioAssay
